Laboratory results: the supplement of paper PMC3545927
The other results are listed elsewhere or left out. The hit rate among all sequences tested is not known here.

Biological target: furin, P09958
Test: furin cleavage Z-score vs untreated control; higher = more cleavage, active = 3.5 or more, inactive = 1 or less, 8 variable residues between constant flanks
Protocol: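 Multiplexed peptide-cDNA fusion cleavage assay. 8-mer variable peptides flanked by constant Cys-Ala (N-term) and Ala-Gly-Asn-Ala-Ser-Ala-Ser-Ala (C-term) and conjugated to a cDNA oligonucleotide were bead-immobilised via the N-terminus. They were treated with purified furin at a 1:10 enzyme:substrate ratio in 50 mM HEPES pH 7.5, 1 mM CaCl2, 100 mM NaCl for 7.5, 15 or 30 min. Released cDNA was counted by next-generation sequencing, and log counts versus no-furin controls were lowess-adjusted and converted to robust Z-scores.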

Sequence of furin, P09958 (P09958 whole entry): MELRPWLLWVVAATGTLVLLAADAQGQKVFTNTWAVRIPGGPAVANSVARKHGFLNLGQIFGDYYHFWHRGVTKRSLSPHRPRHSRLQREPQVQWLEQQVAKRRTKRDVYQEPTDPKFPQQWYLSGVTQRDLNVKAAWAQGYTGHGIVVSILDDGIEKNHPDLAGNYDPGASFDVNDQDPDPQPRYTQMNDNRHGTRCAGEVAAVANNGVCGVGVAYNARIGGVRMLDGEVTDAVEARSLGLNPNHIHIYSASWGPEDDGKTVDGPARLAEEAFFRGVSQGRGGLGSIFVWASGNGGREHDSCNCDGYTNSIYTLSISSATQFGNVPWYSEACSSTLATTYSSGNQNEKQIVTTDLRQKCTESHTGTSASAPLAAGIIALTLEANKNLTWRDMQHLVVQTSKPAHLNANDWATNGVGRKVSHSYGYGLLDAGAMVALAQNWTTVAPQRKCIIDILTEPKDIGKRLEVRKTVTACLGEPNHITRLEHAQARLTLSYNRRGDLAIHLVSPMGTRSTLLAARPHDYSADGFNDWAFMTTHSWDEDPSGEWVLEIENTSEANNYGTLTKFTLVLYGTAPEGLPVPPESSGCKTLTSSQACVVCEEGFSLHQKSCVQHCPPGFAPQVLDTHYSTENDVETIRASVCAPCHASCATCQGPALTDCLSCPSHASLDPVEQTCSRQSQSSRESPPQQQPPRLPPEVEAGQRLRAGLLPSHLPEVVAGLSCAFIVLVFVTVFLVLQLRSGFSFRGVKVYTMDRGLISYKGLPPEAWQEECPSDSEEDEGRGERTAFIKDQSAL

Sequence	furin cleavage Z-score (7.5 min)	furin cleavage Z-score (15 min)	furin cleavage Z-score (30 min)
CARRARQARRAGNASASA [FS-1071]	-0.692 (inactive)	0.798 (inactive)	2.53
CAPRARAARRAGNASASA [FS-1550]	4.8 (active)	6.53 (active)	7.08 (active)
CAIKARAACRAGNASASA [HC1519]	0.264 (inactive)	-0.0832 (inactive)	0.862 (inactive)
CARRARASDRAGNASASA [FS-2176]	3.3	2.19	4.92 (active)
CASLRAFTEAAGNASASA [HC1538]	-0.614 (inactive)	-1.13 (inactive)	0.282 (inactive)
CANKNRLRRIAGNASASA [FS-696]	2.17	3.21	3.66 (active)
CALYNRTRRIAGNASASA [FS-61]	-0.475 (inactive)	0.0321 (inactive)	0.723 (inactive)
CAGLSRHRRIAGNASASA [FS-1329]	4.21 (active)	4.36 (active)	4.6 (active)
CAYLARNARIAGNASASA [FS-319]	-0.614 (inactive)	-1.5 (inactive)	0.218 (inactive)
CASLVRNRRIAGNASASA [FS-626]	3.81 (active)	7.06 (active)	7.84 (active)
CAVGSKQRRIAGNASASA [FS-631]	-0.93 (inactive)	-0.511 (inactive)	-0.419 (inactive)
CAEINRPRRIAGNASASA [FS-156]	0.686 (inactive)	-0.166 (inactive)	0.217 (inactive)
CATLGRHRRIAGNASASA [FS-305]	0.637 (inactive)	4.75 (active)	4.61 (active)
CALSTGCVVIAGNASASA [HC998]	-0.865 (inactive)	-1.26 (inactive)	1.11
CAAAGLQDCTAGNASASA [HC1523]	-0.616 (inactive)	-1.19 (inactive)	-0.342 (inactive)
CASTHCSAHLAGNASASA [HC2515]	0.673 (inactive)	1.32	-0.709 (inactive)
CARSYRIVRTAGNASASA [FS-1934]	5.65 (active)	7.17 (active)	7.79 (active)
CAASSRWRRHAGNASASA [FS-117]	6.7 (active)	5.67 (active)	5.46 (active)
CANIRTGVRTAGNASASA [HC799]	-0.448 (inactive)	-0.243 (inactive)	-0.393 (inactive)
CASNSLLRHHAGNASASA [HC1384]	0.356 (inactive)	-0.0116 (inactive)	0.517 (inactive)
CALARRQRRHAGNASASA [FS-266]	7.59 (active)	7.8 (active)	6.43 (active)
CASASRNRRHAGNASASA [FS-1276]	12.5 (active)	11.1 (active)	8.5 (active)

Sequence	furin cleavage Z-score (7.5 min)	furin cleavage Z-score (15 min)	furin cleavage Z-score (30 min)
CARSYRDSGIAGNASASA [FS-2463]	0.464 (inactive)	1.76	-0.62 (inactive)
CAASSREIRQAGNASASA [FS-1446]	0.448 (inactive)	1.14	0.453 (inactive)
CAAVCTRGVAAGNASASA [HC752]	0.499 (inactive)	0.0628 (inactive)	1.04
CAREMRALACAGNASASA [FS-2917]	0.375 (inactive)	-0.261 (inactive)	0.24 (inactive)
CATTYCSGSWAGNASASA [HC1869]	-2.31 (inactive)	-0.739 (inactive)	-0.526 (inactive)
CAGAVYTFYGAGNASASA [HC553]	-0.781 (inactive)	-1.17 (inactive)	-0.823 (inactive)
CADYEVVTSTAGNASASA [HC2289]	0.403 (inactive)	0.654 (inactive)	0.0996 (inactive)
CAFTFSPRRHAGNASASA [HC306]	-1.3 (inactive)	-0.113 (inactive)	-0.24 (inactive)
CASHARPRWIAGNASASA [HC1653]	0.938 (inactive)	1.44	0.423 (inactive)
CARSHRDTATAGNASASA [FS-1791]	0.447 (inactive)	1.01	-0.325 (inactive)
CAAEEDEREIAGNASASA [HC1291]	-0.251 (inactive)	-1.7 (inactive)	-0.863 (inactive)
CARSHRMRRHAGNASASA [FS-1272]	12.9 (active)	13.7 (active)	9.81 (active)
CARSHRSCRTAGNASASA [FS-1792]	0.788 (inactive)	2.22	3.59 (active)
CARCYRSCETAGNASASA [FS-1688]	-1.32 (inactive)	0.463 (inactive)	-0.398 (inactive)
CASSKRNRRHAGNASASA [FS-1418]	10.5 (active)	12 (active)	10.1 (active)
CASSKRAEAPAGNASASA [FS-2852]	-1.06 (inactive)	-1.45 (inactive)	0.412 (inactive)
CASARRGREIAGNASASA [HC662]	7.44 (active)	8.55 (active)	8.19 (active)
CAYLTRDPTTAGNASASA [HC1562]	-1.51 (inactive)	-0.691 (inactive)	-1.7 (inactive)
CADWEVVTSTAGNASASA [HC2288]	-1.03 (inactive)	-0.418 (inactive)	-0.194 (inactive)
CAKANLLSVEAGNASASA [HC1410]	-0.514 (inactive)	-0.264 (inactive)	-1.3 (inactive)
CASCPCSAHLAGNASASA [HC2500]	0.854 (inactive)	-0.381 (inactive)	0.717 (inactive)
